From the supplement of paper PMC10849652 come the findings set out here.

Of roughly 7,900 targets only a part is listed; those with a hit were picked by preference. About 0.6% of all pairs of compound and target were hits. Unmarked numbers belong to inactive results.

UniProt Q9Y5L0, sequence (Q9Y5L0 whole entry, looked up): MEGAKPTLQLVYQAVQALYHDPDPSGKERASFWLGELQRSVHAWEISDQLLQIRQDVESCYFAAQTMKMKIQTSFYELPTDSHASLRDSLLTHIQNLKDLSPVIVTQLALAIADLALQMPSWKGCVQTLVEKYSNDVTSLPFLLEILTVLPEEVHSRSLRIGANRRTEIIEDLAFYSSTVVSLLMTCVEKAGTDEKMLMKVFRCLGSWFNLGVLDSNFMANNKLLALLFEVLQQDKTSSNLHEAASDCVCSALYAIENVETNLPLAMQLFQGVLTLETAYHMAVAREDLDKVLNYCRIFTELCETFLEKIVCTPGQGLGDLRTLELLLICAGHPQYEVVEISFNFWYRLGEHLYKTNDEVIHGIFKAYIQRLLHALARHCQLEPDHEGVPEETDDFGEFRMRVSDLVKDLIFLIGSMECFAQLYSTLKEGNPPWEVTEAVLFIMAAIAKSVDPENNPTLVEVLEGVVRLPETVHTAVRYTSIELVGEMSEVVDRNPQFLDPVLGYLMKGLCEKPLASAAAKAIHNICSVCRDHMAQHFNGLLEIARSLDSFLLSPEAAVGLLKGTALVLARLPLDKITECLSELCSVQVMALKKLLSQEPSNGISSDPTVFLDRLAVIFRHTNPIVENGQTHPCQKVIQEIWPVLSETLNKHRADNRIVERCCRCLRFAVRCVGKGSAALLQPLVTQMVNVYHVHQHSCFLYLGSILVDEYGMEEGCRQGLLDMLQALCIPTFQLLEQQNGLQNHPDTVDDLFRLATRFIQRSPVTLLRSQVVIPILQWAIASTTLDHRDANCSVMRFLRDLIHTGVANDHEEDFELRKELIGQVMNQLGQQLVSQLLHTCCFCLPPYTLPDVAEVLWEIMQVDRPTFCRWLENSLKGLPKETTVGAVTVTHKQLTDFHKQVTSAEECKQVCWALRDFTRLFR
UniProt O43617, sequence (O43617 whole entry, looked up): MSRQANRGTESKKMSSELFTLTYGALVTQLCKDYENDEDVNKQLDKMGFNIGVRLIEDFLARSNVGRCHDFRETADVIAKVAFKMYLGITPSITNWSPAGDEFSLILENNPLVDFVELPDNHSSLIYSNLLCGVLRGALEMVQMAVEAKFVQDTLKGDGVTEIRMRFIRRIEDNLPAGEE
UniProt O60701, sequence (O60701 whole entry, looked up): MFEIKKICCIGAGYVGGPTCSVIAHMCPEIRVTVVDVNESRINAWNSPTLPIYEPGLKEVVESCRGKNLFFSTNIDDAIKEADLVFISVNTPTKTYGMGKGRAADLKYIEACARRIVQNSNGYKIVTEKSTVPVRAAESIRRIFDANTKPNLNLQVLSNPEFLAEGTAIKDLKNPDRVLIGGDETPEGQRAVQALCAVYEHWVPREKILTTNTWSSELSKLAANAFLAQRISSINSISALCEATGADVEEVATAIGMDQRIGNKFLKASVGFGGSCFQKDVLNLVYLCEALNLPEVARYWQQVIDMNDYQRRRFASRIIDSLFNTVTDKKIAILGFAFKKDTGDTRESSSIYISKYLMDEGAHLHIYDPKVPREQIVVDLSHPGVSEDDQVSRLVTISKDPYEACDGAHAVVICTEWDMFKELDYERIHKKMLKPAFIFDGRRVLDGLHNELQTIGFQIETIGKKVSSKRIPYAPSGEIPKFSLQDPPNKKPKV
UniProt Q7Z392, sequence (Q7Z392 whole entry, looked up): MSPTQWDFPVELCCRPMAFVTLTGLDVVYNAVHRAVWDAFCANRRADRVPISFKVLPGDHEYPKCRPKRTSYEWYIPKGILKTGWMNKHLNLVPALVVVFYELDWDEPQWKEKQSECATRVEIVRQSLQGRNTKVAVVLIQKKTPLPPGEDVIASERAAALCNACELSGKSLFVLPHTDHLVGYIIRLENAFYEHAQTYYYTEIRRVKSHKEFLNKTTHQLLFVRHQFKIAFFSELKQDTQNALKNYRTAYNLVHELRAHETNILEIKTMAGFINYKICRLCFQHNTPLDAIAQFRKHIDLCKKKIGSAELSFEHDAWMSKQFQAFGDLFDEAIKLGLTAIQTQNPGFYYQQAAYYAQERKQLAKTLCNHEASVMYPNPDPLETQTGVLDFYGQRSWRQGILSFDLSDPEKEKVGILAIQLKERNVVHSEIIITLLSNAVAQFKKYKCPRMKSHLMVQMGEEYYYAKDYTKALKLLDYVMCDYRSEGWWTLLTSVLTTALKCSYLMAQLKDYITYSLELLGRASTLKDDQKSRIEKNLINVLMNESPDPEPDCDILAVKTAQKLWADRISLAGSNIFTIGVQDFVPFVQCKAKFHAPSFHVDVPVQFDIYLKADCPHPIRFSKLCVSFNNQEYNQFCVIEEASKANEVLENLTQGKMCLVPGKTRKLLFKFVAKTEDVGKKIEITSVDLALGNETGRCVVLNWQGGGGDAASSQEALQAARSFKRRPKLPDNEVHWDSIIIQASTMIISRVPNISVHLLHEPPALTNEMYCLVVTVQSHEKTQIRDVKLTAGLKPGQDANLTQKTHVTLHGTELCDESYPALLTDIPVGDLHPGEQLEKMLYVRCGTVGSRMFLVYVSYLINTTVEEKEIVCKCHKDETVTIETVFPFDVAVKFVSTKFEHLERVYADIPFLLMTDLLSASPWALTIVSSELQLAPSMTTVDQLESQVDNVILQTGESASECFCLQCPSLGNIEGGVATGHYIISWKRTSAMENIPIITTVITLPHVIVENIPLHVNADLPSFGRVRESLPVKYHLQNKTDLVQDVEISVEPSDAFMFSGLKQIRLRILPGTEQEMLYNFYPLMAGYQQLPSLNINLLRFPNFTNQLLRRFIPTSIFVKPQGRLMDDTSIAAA
UniProt Q9BUB7, sequence (Q9BUB7 whole entry, looked up): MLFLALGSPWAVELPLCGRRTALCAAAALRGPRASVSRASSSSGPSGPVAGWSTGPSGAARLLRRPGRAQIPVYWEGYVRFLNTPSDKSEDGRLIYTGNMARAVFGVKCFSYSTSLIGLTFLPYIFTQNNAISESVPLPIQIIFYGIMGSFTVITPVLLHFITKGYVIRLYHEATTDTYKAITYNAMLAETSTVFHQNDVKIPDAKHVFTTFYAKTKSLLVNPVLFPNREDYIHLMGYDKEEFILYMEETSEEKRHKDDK
UniProt Q92973, sequence (Q92973 whole entry, looked up): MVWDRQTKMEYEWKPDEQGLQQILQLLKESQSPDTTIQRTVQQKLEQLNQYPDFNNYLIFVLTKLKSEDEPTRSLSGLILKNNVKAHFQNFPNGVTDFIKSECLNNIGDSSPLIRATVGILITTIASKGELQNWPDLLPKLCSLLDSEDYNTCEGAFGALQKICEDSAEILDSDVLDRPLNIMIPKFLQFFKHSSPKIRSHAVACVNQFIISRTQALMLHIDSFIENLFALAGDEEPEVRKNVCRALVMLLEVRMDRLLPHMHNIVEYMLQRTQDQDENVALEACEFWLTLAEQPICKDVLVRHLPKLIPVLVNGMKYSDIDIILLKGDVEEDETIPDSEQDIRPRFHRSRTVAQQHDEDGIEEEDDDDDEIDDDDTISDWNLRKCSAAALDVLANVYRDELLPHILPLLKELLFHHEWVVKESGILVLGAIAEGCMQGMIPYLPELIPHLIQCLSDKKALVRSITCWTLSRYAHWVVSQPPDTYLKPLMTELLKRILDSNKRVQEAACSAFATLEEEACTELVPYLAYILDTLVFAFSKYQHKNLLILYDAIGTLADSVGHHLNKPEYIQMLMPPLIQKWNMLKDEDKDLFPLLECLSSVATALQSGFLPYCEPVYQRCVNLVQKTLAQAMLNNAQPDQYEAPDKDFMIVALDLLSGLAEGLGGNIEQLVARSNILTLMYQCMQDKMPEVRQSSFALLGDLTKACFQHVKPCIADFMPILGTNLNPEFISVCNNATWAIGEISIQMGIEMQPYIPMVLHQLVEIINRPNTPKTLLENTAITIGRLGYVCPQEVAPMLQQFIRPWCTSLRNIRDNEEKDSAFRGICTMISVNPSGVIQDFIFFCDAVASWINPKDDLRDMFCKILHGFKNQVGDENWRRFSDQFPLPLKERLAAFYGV
UniProt Q8WVY7, sequence (Q8WVY7 whole entry, looked up): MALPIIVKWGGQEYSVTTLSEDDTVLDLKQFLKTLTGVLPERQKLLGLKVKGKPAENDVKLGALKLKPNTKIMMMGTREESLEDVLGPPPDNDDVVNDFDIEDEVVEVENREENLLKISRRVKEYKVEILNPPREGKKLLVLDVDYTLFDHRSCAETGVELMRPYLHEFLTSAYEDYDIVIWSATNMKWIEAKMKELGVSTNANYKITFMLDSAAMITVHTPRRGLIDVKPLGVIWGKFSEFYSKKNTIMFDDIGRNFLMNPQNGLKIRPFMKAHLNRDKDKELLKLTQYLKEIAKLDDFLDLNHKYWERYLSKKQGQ
UniProt Q9Y5K5, sequence (Q9Y5K5 whole entry, looked up): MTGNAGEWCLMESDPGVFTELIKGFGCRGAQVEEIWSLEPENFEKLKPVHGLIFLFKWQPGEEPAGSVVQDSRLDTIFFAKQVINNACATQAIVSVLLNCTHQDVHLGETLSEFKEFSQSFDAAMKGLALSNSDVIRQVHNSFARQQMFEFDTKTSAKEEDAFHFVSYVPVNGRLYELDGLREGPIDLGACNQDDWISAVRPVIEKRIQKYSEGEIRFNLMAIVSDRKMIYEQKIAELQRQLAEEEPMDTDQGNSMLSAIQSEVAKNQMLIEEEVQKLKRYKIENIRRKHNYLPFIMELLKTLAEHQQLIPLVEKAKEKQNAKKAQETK
UniProt Q8N4H5, sequence (Q8N4H5 whole entry, looked up): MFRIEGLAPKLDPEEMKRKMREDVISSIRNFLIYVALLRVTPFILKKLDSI
UniProt Q8TBZ6, sequence (Q8TBZ6 whole entry, looked up): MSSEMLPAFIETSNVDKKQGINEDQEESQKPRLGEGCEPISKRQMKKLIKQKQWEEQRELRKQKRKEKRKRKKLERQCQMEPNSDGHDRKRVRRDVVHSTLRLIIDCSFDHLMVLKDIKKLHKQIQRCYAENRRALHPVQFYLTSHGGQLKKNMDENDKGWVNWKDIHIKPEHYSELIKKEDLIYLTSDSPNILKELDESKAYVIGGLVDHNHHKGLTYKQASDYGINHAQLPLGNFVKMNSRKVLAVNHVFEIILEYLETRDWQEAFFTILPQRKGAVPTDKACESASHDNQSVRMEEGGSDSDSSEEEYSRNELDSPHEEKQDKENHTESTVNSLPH

Compound in one assay: COC1=CC=C(C=C1)CN2C=CC3=C2C=C(C=C3)C(=O)NO
The assay is described as follows: log2 fold change, soluble protein after heating vs DMSO (PISA); higher = thermal stabilisation; K562 cells, 10 uM, 30 min; active = over 0.2 and 3.5 SD of the protein, either way, in both replicates (recomputed). The method in brief:
(§1)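 Soluble protein was quantified by TMTpro 16plex LC-MS/MS after channel sums were equalised. It was obtained as the supernatant after 21,000xg for 90 min from pooled aliquots of K562 cells (2×10^6 cells/mL, 10 μM compound, 30 min) heated for 3 min across 48°C-58°C and extracted in PBS with 0.5% NP-40 at 4°C. Thermal stability values are relative to control samples and come from duplicates. They are given as log2 fold changes.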
VPS18 (UniProt Q9P253): the log2 fold change is -0.011.

For TRAPPC11 (UniProt Q7Z392), the log2 fold change was 0.015.

For the target VDAC1 (UniProt P21796), the log2 fold change is 0.

As for TNPO1 (UniProt Q92973), the log2 fold change is -0.008.

Take UGDH (UniProt O60701): the log2 fold change is 0.164.

Regarding UCHL5 (UniProt Q9Y5K5), the log2 fold change was 0.023.

Consider TP53BP1 isoform 2 (UniProt Q12888), for which the log2 fold change is 0.006.

Regarding VRK1 (UniProt Q99986), the log2 fold change was 0.098.

Turning to WEE1 (UniProt P30291), the log2 fold change was -0.157.

As for VTI1A (UniProt Q96AJ9), the log2 fold change was 0.014.

For the target WASHC2A (UniProt Q641Q2), the log2 fold change is 0.007.

TMEM9 (UniProt Q9P0T7): the log2 fold change was -0.085.

Regarding VPS33A (UniProt Q96AX1), the log2 fold change was 0.018.

As to TMEM70 (UniProt Q9BUB7), the log2 fold change was -0.041.

For the target XRCC5 (UniProt P13010), the log2 fold change is 0.19.

With TRAPPC3 (UniProt O43617), the log2 fold change is -0.141.

On to TNPO3 (UniProt Q9Y5L0), for which the log2 fold change is 0.053.

As to TPM2 (UniProt P07951), the log2 fold change is 0.503 (active).

Take UBE4B isoform 4 (UniProt O95155): the log2 fold change was 0.04.

USP14 (UniProt P54578): the log2 fold change was 0.023.

As for VPS50 (UniProt Q96JG6), the log2 fold change is 0.023.

On to TMEM87B (UniProt Q96K49), for which the log2 fold change was -0.064.

As to TMEM263 (UniProt Q8WUH6), the log2 fold change is -0.096.

Consider TYW1 (UniProt Q9NV66), for which the log2 fold change was -0.16.

As to VPS33B (UniProt Q9H267), the log2 fold change is 0.027.

Take TMEM164 (UniProt Q5U3C3): the log2 fold change was 0.045.

With WASH2P (UniProt Q6VEQ5), the log2 fold change was 0.007.

TOMM5 isoform 2 (UniProt Q8N4H5): the log2 fold change was -0.027.

Take TRIP10 isoform 2 (UniProt Q15642): the log2 fold change is -0.032.

For the target TMEM106B (UniProt Q9NUM4), the log2 fold change is 0.021.

As to TMTC3 (UniProt Q6ZXV5), the log2 fold change is -0.092.

On to USP24 (UniProt Q9UPU5), for which the log2 fold change is -0.03.

With VWA8 (UniProt A3KMH1), the log2 fold change is -0.025.

Regarding UBLCP1 (UniProt Q8WVY7), the log2 fold change was -0.046.

Consider VARS2, A0A0G2JL52, for which the log2 fold change was 0.061.

Consider TRMT10A (UniProt Q8TBZ6), for which the log2 fold change is -0.195.

Compound in a further assay: CON(C)C(=O)N1N=C(c2cc(F)ccc2F)S[C@@]1(CCCN)c1ccccc1 [filanesib]
Described as above. The method in brief:
as §1
Turning to VPS18 (UniProt Q9P253), the log2 fold change is 0.009.

For TRAPPC11 (UniProt Q7Z392), the log2 fold change is -0.018.

For VDAC1 (UniProt P21796), the log2 fold change was -0.036.

With TNPO1 (UniProt Q92973), the log2 fold change was -0.096.

As for UGDH (UniProt O60701), the log2 fold change was 0.001.

With UCHL5 (UniProt Q9Y5K5), the log2 fold change is -0.035.

Take TP53BP1 isoform 2 (UniProt Q12888): the log2 fold change is 0.059.

For the target VRK1 (UniProt Q99986), the log2 fold change was -0.07.

With WEE1 (UniProt P30291), the log2 fold change was 0.217.

For VTI1A (UniProt Q96AJ9), the log2 fold change was -0.015.

Take WASHC2A (UniProt Q641Q2): the log2 fold change is 0.019.

Turning to TMEM9 (UniProt Q9P0T7), the log2 fold change was -0.078.

Consider VPS33A (UniProt Q96AX1), for which the log2 fold change is -0.096.

For TMEM70 (UniProt Q9BUB7), the log2 fold change was -0.157.

For XRCC5 (UniProt P13010), the log2 fold change was -0.049.

Regarding TRAPPC3 (UniProt O43617), the log2 fold change is -0.069.

TNPO3 (UniProt Q9Y5L0): the log2 fold change is -0.094.

Consider TPM2 (UniProt P07951), for which the log2 fold change is -0.024.

Consider UBE4B isoform 4 (UniProt O95155), for which the log2 fold change was -0.009.

As for USP14 (UniProt P54578), the log2 fold change was -0.035.

Regarding VPS50 (UniProt Q96JG6), the log2 fold change is -0.021.

As to TMEM87B (UniProt Q96K49), the log2 fold change was -0.046.

Turning to TMEM263 (UniProt Q8WUH6), the log2 fold change is -0.654 (active).

On to TYW1 (UniProt Q9NV66), for which the log2 fold change is -0.01.

Consider VPS33B (UniProt Q9H267), for which the log2 fold change was 0.011.

For the target TMEM164 (UniProt Q5U3C3), the log2 fold change is -0.306.

Turning to WASH2P (UniProt Q6VEQ5), the log2 fold change is -0.067.

With TOMM5 isoform 2 (UniProt Q8N4H5), the log2 fold change was 0.079.

In the case of TRIP10 isoform 2 (UniProt Q15642), the log2 fold change is -0.213.

Take TMEM106B (UniProt Q9NUM4): the log2 fold change was 0.06.

Regarding TMTC3 (UniProt Q6ZXV5), the log2 fold change was 0.01.

For the target USP24 (UniProt Q9UPU5), the log2 fold change is -0.179.

As to VWA8 (UniProt A3KMH1), the log2 fold change is -0.052.

Take UBLCP1 (UniProt Q8WVY7): the log2 fold change was -0.001.

On to VARS2, A0A0G2JL52, for which the log2 fold change was -0.078.

As for TRMT10A (UniProt Q8TBZ6), the log2 fold change is -0.134.
